The supplement of paper PMC11417369
Whole data set: some 25,000 sequences, median “ln(normalized median fluorescence intensity)” near 9.3, cut for the highest 2% near 10. Shown is part of a subset that was picked to be rich in the highest values.

Test system: PF3D7_0420300 AP2 domain 1 (GST-tagged)
Experiment: gcPBM binding intensity (ln(normalized median fluorescence intensity)); higher = stronger DNA binding
In short: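 Probes on an Agilent 4 × 180k array were primer-extended, double-stranded and 36 bp long, taken from intergenic genomic regions, with negative controls added. GST-tagged P. falciparum DNA-binding domains from E. coli, about 25 μg on average, were applied to the array for 1 h in 1× PBS containing 1% milk, 0.2 mg/ml BSA, 0.5% salmon testes DNA and 0.03% Triton X-100. Binding intensity, obtained after Alexa488 anti-GST antibody detection and a 488 nm scan, is the highest Masliner-normalised natural-log median intensity across replicate spots of either probe orientation.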

Sequence	gcPBM binding intensity (ln)
TATATTGATGATGATAGTACGTATGATTAGAAAAAA [XGTACX_site8989]	9.18
TTGGCATACAGACACACACACACACCCCCACATATA [CACACA_site590]	10.1
TGATCAATGGATTTAACACACAAAAAAAAAAAAAAA [CACACA_site3845]	9.11
GTGTATTTTGTGCGCACACACATGCAAAAAGAAATA [CACACA_site6660]	9.55
TAATTTTTGAAACACACACACATATATATATATATA [CACACA_site94]	9.71
TCAAAAATAAAGATCACACATATATATATATATATA [CACACA_site4381]	9.2
ATATATGTAATAAATAGTACACACACACATATATAT [XGTACX_site2817]	10.3
TATATACAGAAACACACACACACATATATATATATA [CACACA_site2247]	10.1
ATATATCTGTATGGCACACACGGATAAATATATATA [CACACA_site4668]	9.52
AACAAAAAAACAAACACACACACACCCATATATATA [CACACA_site3652]	9.98
TACAAAAAAAATGTATTTAGGACATATATATGTTTA [XGTACX_negctrl_site455]	9.02
ATATATATATATTACACACACACAAAAAAAATAAAG [CACACA_site118]	10.4
AAAGAATAATTAAATACACACATATTGCAGTAAAAA [CACACA_site7201]	9.69
ATATATATATATAACACACGCAAAAAAATTAAATAA [CACACA_site1400]	9.69
TAATAATACCCAAGCACACACACACCCATATATATA [CACACA_site4831]	10
ATTTATGTTATATATACACACACAAAAGAAAAAAAA [CACACA_site8977]	9.82
ATTACATTAATAAGAGTGCATTATATAAGTTTTATG	9.2
AATATAAGCAAATACACACACACATATAAATATGTA [CACACA_site7741]	10.2
TAAATTAAAAAACACACACACAAAAAAAAAAAAAAA [CACACA_site2263]	10
ATAAATAAAAACACAAAACAAAACAAAACAAAACAA [CACACA_negctrl_site1257]	9.41
CGTGAATATATGATATGTACTTATAAAAATTTGTGC [XGTACX_site5480]	9.26
ATAAATATCATATATATACACACGTAATACATAATA [CACACA_site4001]	9.56
TATTAAACTAAATGTAGTACATACACAAAAGAAACC [XGTACX_site606]	9.75

Sequence	gcPBM binding intensity (ln)
AAAAAACACCCATACACACACACACCGATATATATA [CACACA_site5808]	10.2
AAAAAAAAAAAAAAAACACACAGAACAATATATAAA [CACACA_site4698]	9.76
ATAAAATATTTTTGAACATGCAGGTAAAAAATAAAA [TGCATGCA_site1019]	9.27
ATATATCATAATAGAGGTACACATATTATATATATA [XGTACX_site782]	9.29
AGATAAAAAAAGTACACACACACATATATTTATATA [CACACA_site7437]	10.1
TACACAGACGGACACACACACACACTAGAAAAAAAA [CACACA_site4435]	10
TACAATATAAAATACACACACACAAACATATATTTA [CACACA_site5941]	10.2
TGAAAAGATAAAAAAAGTACACACACACATATATAT [XGTACX_site6504]	10.2
AAAAAAAACAAACACACACACAAATATTTATATATT [CACACA_site436]	10.1
TTTATTAATAGACACACACACACACGCAAAATAAAA [CACACA_site6255]	10.2
ATATATATATATATATGTACTCATATTTTATTATTT [XGTACX_site898]	9
AAAAAAAAAAAAAACACACACACAAATACAAATGGT [CACACA_site1721]	10.2
TATATACATATATACACACACATATATATATATATA [CACACA_site2805]	9.6
CACAAATATACAAATACACACAAATATACACATATA [CACACA_site7176]	9.77
ACTATTAACAGTGTAGTGCAAAAAGGTTAATTATTA	9.42
AAGGCAAACAAACACACACACATATATACATATATA [CACACA_site2122]	9.98
AATTTTTATACGGATACACACAAAAAAAAATAAAAA [CACACA_site897]	9.53
GATAAAATAAAAGTGGGTACTTAAATATATATATAA [XGTACX_site8457]	9.28
TTATACTGTTTCAGAAAAATAAAGAATGAAAGTATT [XGTACX_negctrl_site230]	9.23
CATATACACGAACACACACACACACGCACAAAAAAA [CACACA_site6376]	10.2
ATGCTATATTAAAAACGTACAAACTGTTTAGAAAAA [XGTACX_site8943]	9.12
ATAATCCACAAGCACACACACACACCCATATATATA [CACACA_site1268]	10.2
